# A selection: hits, their analogues and other compounds. The true share with any hit is near 3.2%.
# MEKK2 mut-MEK5 – signal of MEK5 binding to mutant human MEKK2 PB1 domain. bead flow cytometry, Alexa488-MEK5 binding to MEKK2 mutant. percent response, % at 10 µM. hit rate 0.35% among 290,000; in the data active means percent response above about 24%, passing the limit was not always enough
# MEKK3 PB1 HTS – modulators (inhibitors or enhancers) of MEK5 binding to human MEKK3 PB1 domain; Q99759; bead-based flow cytometry, Alexa488-MEK5 binding to MEKK3; actives lie on both sides; 0 = blocked by unlabeled MEK5, 100 = vehicle; binding response (% of control), % at 10 µM; hit rate 1.4% among 290,000; AID 1529;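 active means binding response more than 3 SD above or below the average of its plate-row segment, actives on both sides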;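 further: Alexa488 bead fluorescence after subtracting the streptavidin-only scavenger bead signal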
# Target sequence (Q99759 whole entry, looked up, the tested form may be a part): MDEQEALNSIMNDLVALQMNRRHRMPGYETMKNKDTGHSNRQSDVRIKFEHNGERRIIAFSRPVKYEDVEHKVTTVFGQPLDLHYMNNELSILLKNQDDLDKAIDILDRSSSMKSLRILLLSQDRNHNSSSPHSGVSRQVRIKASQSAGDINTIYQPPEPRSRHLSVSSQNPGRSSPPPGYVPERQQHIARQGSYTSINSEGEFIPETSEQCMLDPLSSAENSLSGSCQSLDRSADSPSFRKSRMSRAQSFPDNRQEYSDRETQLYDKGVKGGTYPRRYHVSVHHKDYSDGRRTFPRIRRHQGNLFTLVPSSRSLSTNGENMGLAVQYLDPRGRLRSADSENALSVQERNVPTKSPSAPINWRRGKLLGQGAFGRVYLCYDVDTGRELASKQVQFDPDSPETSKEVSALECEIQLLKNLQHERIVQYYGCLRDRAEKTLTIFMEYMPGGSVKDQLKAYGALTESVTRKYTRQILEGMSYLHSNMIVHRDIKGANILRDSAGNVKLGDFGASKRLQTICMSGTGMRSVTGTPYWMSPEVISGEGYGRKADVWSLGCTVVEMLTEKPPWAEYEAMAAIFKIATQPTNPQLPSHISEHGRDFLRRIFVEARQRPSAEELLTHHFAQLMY
# CendR NRP1 mod – modulators of CendR peptide binding to human neuropilin-1; FAM-RPARPAR peptide binding to NRP-1, fluorescence polarization; inhibition, % at 25 µM; hit rate 0.85% among 360,000;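 active means inhibition or corrected inhibition above about 18%, plus a signal ratio from 0.5 to 1.5, limit read from the data, passing the limit was not always enough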
# MEKK2 WT-MEK5 – raises or lowers MEK5 binding to wildtype human MEKK2 PB1 domain; Q9Y2U5; bead flow cytometry, Alexa488-MEK5 binding to MEKK2 WT; actives lie on both sides; binding response (% of control), % at 10 µM; hit rate 1.1% among 290,000; in the data active means binding response below about 67% or above about 130%
# SKN-1 block – blocks SKN-1 activity in C. elegans. C. elegans VP596 Pgst-4::GFP/RFP ratio, acrylamide-induced, 24 h. inhibition, % at 21.8 µM. hit rate 0.49% among 360,000;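 active means interference check ratio from 0.5 to 1.5 plus GFP to RFP signal ratio inhibition reaching or exceeding a fixed threshold, cut at about 30% in these data, passing the limit was not always enough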
# MEKK2wt confirm – raises or lowers MEK5 binding to wildtype human MEKK2, retest | shares compounds with MEKK3 PB1 HTS | bead flow cytometry, Alexa488-MEK5 binding to MEKK2 WT; actives lie on both sides | binding response (% of control), % at 10 µM | hit rate 2.4% among 5,900; in the data active means binding response below about 16% or above about 210%; inactive means in between
# MEKK2mut-MEK5 – signal of MEK5 binding to mutant human MEKK2, retest; shares compounds with MEKK3 PB1 HTS; bead flow cytometry, Alexa488-MEK5 binding to MEKK2 mutant; hit rate 2% among 5,900; percent response, % at 10 µM; in the data active means percent response mostly above about 71%, no sharp cut-off; inactive means mostly below about 38%;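 further: higher means compound restores mutant binding toward wildtype level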
# MEKK3-MEK5 inh – MEKK3-MEK5 PB1 inhibition, single concentration confirmation. shares compounds with MEKK3 PB1 HTS. bead flow cytometry, Alexa488-MEK5 binding to MEKK3; active compounds read low. binding response (% of control), % at 10 µM. hit rate 1.8% among 5,900. AID 1894;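 active means binding response below 72% of control, or above a set upper limit, though filed actives all read lower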;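 further: 100% = DMSO only wells and 0% = binding blocked by excess unlabeled MEK5; lower values mean stronger disruption of MEK5 binding to MEKK3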
# The depositor's hits bear a star; / = no result given; [ ] = dose if it differs, or a comment.
SMILES,MEKK2 mut-MEK5,MEKK3 PB1 HTS,CendR NRP1 mod,MEKK2 WT-MEK5,SKN-1 block,MEKK2wt confirm,MEKK2mut-MEK5,MEKK3-MEK5 inh
CCCC(=O)N1CCCC(c2cc(C(=O)Nc3ccc4c(c3)OCO4)no2)C1 (stereo not drawn),/,/,0,/,7,/,/,/
COc1cccc(OCC(=O)Nc2c3c(nn2-c2ccc(F)cc2)CS(=O)(=O)C3)c1,7,102,11,107,-13,/,/,/
CCN(CC(=O)Nc1cccc(S(=O)(=O)N2CCCC2)c1)CC(=O)Nc1ccccc1OC,-1,109,6,100,-4,/,/,/
COc1ccc(N(CC(=O)N2CCN(c3ccc(F)cc3)CC2)S(=O)(=O)c2c(C)n[nH]c2C)cc1,-1,128*,-12,108,-3,95,-8,98
CC1C(C)C(O)(c2ccccc2)CCN1C (stereo not drawn),9,130*,13,100,-8,117,14,97
CCCC[C@@H]1Cc2[nH][nH]c(=O)c2[C@H](c2ccc(C(C)C)cc2)O1,/,/,-1,/,-12,/,/,/
CCOc1cccc(C(=O)Nc2ccc3c(c2)OCCO3)c1,-21,26*[inhibitor],-14,38*[inhibitor],-15,102,2,104
CC1CCCC(NC(=O)CSc2ccc(F)cc2)C1C (stereo not drawn),-1,88,8,91,2,/,/,/
COc1ccc(C)cc1NC(=O)CC(NC(C)=O)c1ccccc1 (stereo not drawn),1,135*,-3,116,5,102,-7,99
CN1CCN(CCC(=O)Nc2ccc(C3CCCC3)cc2)CC1,26,92,8,142*,-7,110,5,107
O=C1NC[C@H](CCCCN2C[C@H](Cc3ccc(O)cc3)N(CCc3ccccc3)C(=O)C2=O)N(CCC2CCCCC2)C1=O,/,/,4,/,-7,/,/,/
O=C(Nc1ccc2c(c1)OCO2)c1cnn2c(C(F)(F)F)cc(-c3ccco3)nc12,-7,92,3,91,34,/,/,/
Cc1cnc(CN(C)C(=O)CC2C(=O)NCCN2CCCc2ccccc2)[nH]1 (stereo not drawn),2,95,6,102,-5,/,/,/
Nc1ccc(NC(=O)CCN2CCOCC2)cc1,9,105,-5,107,3,/,/,/
CC1=C[C@@H](C)[C@@H](c2ccccc2)OC1=O,-6,78*[inhibitor],2,88,-7,102,14,105
CN(C)c1ccc(/C=C(\C#N)C(=O)Nc2nc3c(s2)CCN(Cc2ccccc2)C3)cc1,-22,97,126,71*[inhibitor],45*,98,7,106
Cn1cc(S(=O)(=O)N2CCN(c3cccc(Cl)c3)CC2)c(=O)n(C)c1=O,29,129*,9,132,-2,109,10,103
Oc1c(C=Nc2cccc3cccnc23)sc2ccccc12,-14,82,/,50*[inhibitor],/,62,-24,89
CCn1c(CNC(=O)c2cccc(C)c2)nnc1SCC(=O)Nc1nnc(C)s1,1,98,6,96,3,/,/,/
CCOC(=O)C1(CC)Oc2ccccc2C(c2ccc(OC)cc2)=C1C(=O)OC (stereo not drawn),/,/,-11,/,19,/,/,/
Cc1cc(N2CCCC2=O)ccc1S(=O)(=O)N1CCOCC1,-4,95,5,94,7,/,/,/
CC[C@H](C)[C@@H](CN[C@H](C)CNC)NCCC(c1ccccc1)c1ccccc1,5,106,-14,138*,6,135,30,104
Cc1nn(-c2ccccc2)c(C)c1NC(=O)COc1cc(F)ccc1[N+](=O)[O-],/,/,3,/,3,/,/,/
